# Vaccinia mCherry = vaccinia inhibition (mCherry reporter); Vaccinia virus mCherry reporter infection, fluorescence; Potency, µM (top dose mostly 36.5 µM), without a hit: top-dose activity change, negative = inhibition, most hits filed as inhibitors; hit rate 0.63% among 310,000; AID 720579; calls by dose curve; tested in A549 cells; further: nearly all actives have a fitted effect of over 35% in size
# Vaccinia Venus = vaccinia inhibition (Venus reporter) | hit rate 0.46% among 330,000 | Vaccinia virus Venus reporter expression, fluorescence | Potency, µM (titrated, usually from 36.5 µM), for the others: at the highest dose activity change, negative = inhibition, most hits filed as inhibitors; calls by dose curve; tested in A549 cells; further: nearly all actives have a fitted effect of over 30% in size
# HCV inh = inhibitors of hepatitis C virus infection; Huh7.5.1 HCVcc-Cre infection, luciferase reporter, 44 h; Potency, µM (series often up to 41.8 µM), without a hit: top-dose activity change, negative = inhibition, hits mostly inhibitors; hit rate 3.4% among 340,000; AID 651820; active means well fitted inhibition curve with a large enough effect; inconclusive means small, poorly fitted or top-dose-only effect, or another doubt; inactive means no such curve, though single readings can be large or run the other way
#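 HCVcc-Cre virus at an moi near 0.5 was added right after compound to cells cultured 4 h from seeding (1,000 cells/well). Luciferase activity was determined 44 h later, 15 min after substrate addition at RT.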
# * = called active by the depositor; i = inactive; ? = inconclusive; / = no result shown; [ ] = remark or other dose. A selection: hits, their analogues and other compounds. The true share with any hit is near 3.3%. On the % scale 0 is the no-effect control and ±100 the full control effect; potency means the concentration at half of the fitted maximal effect.
SMILES,Vaccinia mCherry,Vaccinia Venus,HCV inh
CC(=O)c1c(C)nc2sc3c(=N)n(N)cnc3c2c1-c1ccc(Cl)cc1,3.5µM*,4.5µM*,?
CCN1CCS/C1=C/C=C/C1=[N+](CC)CCS1,-21%,?,/
COCCn1c(=NC(=O)c2ccc(S(=O)(=O)N3CCc4ccccc4C3)cc2)sc2cc(S(N)(=O)=O)ccc21,0%,-20%,1%
COc1ccc(-c2noc(C3CCCN(C(=O)c4cccc(F)c4)C3)n2)cc1 (stereo not drawn),i,-17%,?
COc1ccc(OCC(O)CNCCOc2ccccc2OC)c(C(C)(C)C)c1 (stereo not drawn),/,/,18µM*
O=S(=O)(c1cccnc1)N1CCN(c2nc(-c3cccs3)nc3ccccc23)CC1,-26%,-18%,/
Cc1ccc(C(=O)c2c3ccccc3[n+]([O-])n2CCC(N)=O)cc1,i,-13%,19%
O=C(NCC(c1ccc2c(c1)OCO2)N1CCOCC1)C(=O)Nc1ccccc1 (stereo not drawn),-4%,-7%,/
CN(CC(=O)Nc1ccc(S(=O)(=O)N2CCCC2)cc1)Cc1ccc(Cl)cc1Cl,?,-26%,?
COC(=O)c1cc(S(=O)(=O)NCC2CCN(Cc3cccc(Cl)c3)CC2)c[nH]1,/,/,-8%
CCOC(=O)N1CCN(c2nc(CN3CCCCC3CCO)nc3c(C)cccc23)CC1 (stereo not drawn),i,-12%,/
Cc1cc(Nc2cccc([N+](=O)[O-])c2)n2c(nc3ccccc32)c1C#N,?,?,6.3µM*
CCNc1nc(C#N)nc(N2CCOCC2)n1,26%,-4%,/
S=C(Nc1ccccc1Cl)NC1CCN(Cc2ccccc2)CC1,-21%,-21%,?
Cc1ccccc1C(=O)N1CCN(c2ncnc3c2cnn3-c2ccccc2)CC1,/,/,7.9µM*
OC(CN1C2=NCCCN2c2ccccc21)c1ccc(Cl)cc1 (stereo not drawn),i,-2%,?
COc1ccc(OCc2cc(C(=O)N3CCCC(CO)C3)no2)c2ccccc12 (stereo not drawn),-1%,-10%,?
CCOc1cc(NC(=O)c2ccco2)c(OCC)cc1NC(=O)Cc1cccc(OC)c1,/,-21%,13µM*
Cc1cccc(-c2nn(-c3ccccc3)cc2C(=O)N(C)CC(=O)Nc2ccc(N3CCOCC3)cc2)c1,-10%,0%,-5%[8.37 µM]
COc1ccc(OC)c(N2CC(O)=C(c3nc4ccccc4s3)C2=N)c1,-9%,-26%,25µM*
CC(C)(C)C(=O)Nc1ccc(S(=O)(=O)NC2=NCCCCC2)cc1,/,/,7%
COc1ccccc1-c1cccc([C@@H]2C[C@H]3[C@H](CON3C)CN2Cc2ccccc2)c1,i,-17%,8.9µM*
Cc1ccc(Cl)cc1N1CCN(CCCNC(=O)Cn2ncc3c([nH]c4ccccc43)c2=O)CC1,-13%,-20%,/
CC(=O)c1ccc(C(=O)NCc2nc(-c3ccccc3NC(=O)c3cc(C)oc3C)oc2C)cc1,-11%,-1%,/
COc1c(-c2ccc(O)cc2)oc2cc(O)cc(O)c2c1=O,20µM*,?,?
SMILES,Vaccinia mCherry,Vaccinia Venus,HCV inh
CCn1c(-c2ccccc2F)nc2cc(NC(C)=O)cc(C(=O)NCc3ncc(C)[nH]3)c21,i,-12%,/
O=C(Nc1nnc(-c2ccc3c(c2)CCCC3)o1)c1ccccc1Cl,?,-29%,-5%
NC(=S)N/N=C/c1c[nH]c2ccc(OCc3ccccc3)cc12,/,/,13µM*
O=C(NNC(=S)Nc1ccc(Cl)c(Cl)c1)c1ccccn1,?,?,4.5µM*
CC1CCc2c(sc3ncn(N)c(=N)c23)C1 (stereo not drawn),?,12%,?
S=C(NCc1ccco1)N1CCN(c2nc(-c3ccccc3)cs2)CC1,-22%,-19%,?
O=C1C(Cl)=C(Nc2ccc3cn[nH]c3c2)C(=O)c2ccccc21,?,8.9µM*,4µM*
O=C(Cn1cc(C(=O)c2ccco2)c2ccccc21)Nc1ccccc1C(F)(F)F,-26%,-30%,/
COCCn1c(C)cc(C(=O)COc2nc3ccccc3nc2C)c1C,-9%,?,?
O=C(Nc1ccc(N2CCCCC2)c(Cl)c1)c1ccc2c(c1)OCCO2,-17%,?,10µM*
COc1ccc(CCNC(=O)c2ccc(CNS(=O)(=O)c3ccc(C(C)(C)C)cc3)cc2)cc1OC,i,-2%,?
C(=Nc1cnc2ccccc2c1)c1ccc2ccccc2n1,-7%,-20%,/
Cc1nn2c(NCCN(C)C)c3c(nc2c1-c1ccccc1)CCCC3,-25%,-13%,7.1µM*
Nc1ccc(C(=O)N2CCN(S(=O)(=O)c3ccc(Cl)s3)CC2)cc1[N+](=O)[O-],i,-26%,4%
O=C(Nc1nc(-c2ccco2)c(-c2ccco2)s1)c1c(F)cccc1Cl,/,/,14µM*
CN1CCN(Cc2cccc(Oc3ccc(Cl)cc3)c2)CC1,-11%,-18%,?
Cc1ccc2nc(N3CCC(C(=O)N4CCN(c5cccc(Cl)c5)CC4)CC3)[nH]c2c1,-29%,-26%,/
CC(C)[C@H](NC(=O)CNC(=O)OC(C)(C)C)C(=O)N[C@H](C=O)C(C)C,-6%[60.7 µM],-4%[60.7 µM],/
CCCCC(=O)N1CCN(c2nc(-c3ccc(F)cc3)cs2)CC1,-15%,-12%,?
CN(Cc1ccc(OCC(O)CN2CCCCC2)cc1)Cc1ccnc2ccccc12 (stereo not drawn),?,?,5.6µM*
CCOc1cc(CNCCCN2CCOCC2)cc(Cl)c1OCC(=O)NC(C)(C)C,-6%,-6%,11µM*
O=C(C1=NN[C@@H]2C(=O)N(Cc3ccccc3)C(=O)[C@H]12)c1ccc([N+](=O)[O-])cc1,?,-7%,5%
CCC(C)NC(=O)c1cc2c(Cl)nc3ccc(C)cc3c2s1 (stereo not drawn),-9%,-11%,/
COc1cc(CNC2CCCC2)cc(Cl)c1OCc1ccccc1F,?,16µM*,10µM*
CCOC(=O)c1ccc(NC(=O)C(CC)Sc2nnc3c4ccccc4n(C)c3n2)cc1 (stereo not drawn),-13%,-13%,/
SMILES,Vaccinia mCherry,Vaccinia Venus,HCV inh
CCOc1ccccc1CNC(=O)Cn1nc(C)c2c(C)n(-c3ccc(C)cc3)nc2c1=O,/,/,2.8µM*
Cn1c(NC(=O)c2cccc(Cn3cc(Cl)cn3)c2)nc2ccccc21,?,-22%,-21%
CC(C)c1ccc(/C=C/C(=O)Nc2nc3ccc([N+](=O)[O-])cc3s2)cc1,/,/,16%
Cc1cnc(CNC(=O)c2ccc3nc([C@@H]4O[C@H](CO)[C@H](O)[C@H](O)[C@H]4O)[nH]c3c2)cn1,i,-4%,/
Cc1ccc(C(=O)N2CCC(C(=O)c3c(C)cc(C)cc3C)CC2)cc1,/,/,11µM*
Cc1c(O)nc(SC2CC(=O)N(c3cc(Cl)cc(Cl)c3)C2=O)[nH]c1=O (stereo not drawn),-18%,-8%,10%
O=C(N/N=C\c1ccc(CNS(=O)(=O)c2ccccc2)o1)C(=O)Nc1ccc(F)cc1,i,-30%,-4%
C=CCOc1ccccc1CNCc1cccnc1,/,/,13%
Cc1ccc2oc(-c3ccc(NC(=O)COc4ccccc4)cc3O)nc2c1,-27%,-24%,/
O=C(O)CSc1ncnc2sc3c(c12)CCCC3,i,-4%,19%
CCOc1cc(CNCc2cc(OC)cc(OC)c2)ccc1OC,-7%,-22%,0.56µM*
N#Cc1c(NC(=O)CSc2ncc(-c3ccccc3)n2CC2CCCO2)sc2c1CCCC2 (stereo not drawn),/,/,11µM*
C=CCOc1ccc(CNC(C)(C)CO)cc1OC,/,-3%,1%
CCCCNC(=O)C1(C)CCCCN1C(=O)c1ccc(F)c(C)c1 (stereo not drawn),i,-11%,/
COc1ccc(C(=O)C(CN2CCOCC2)c2ccccc2)cc1 (stereo not drawn),10µM*,10µM*,?
CCOc1cccc(C2C=C(c3ccc4c(c3)OCO4)NC(c3ccccc3F)N2)c1O (stereo not drawn),-4%,-15%,/

# Source: PubChem BioAssay (National Center for Advancing Translational Sciences (NCATS))
